In PubChem BioAssay:
Several values for one entry are separate records, joined by “and”; a condition that tells them apart may be missing. Equal entries are not always repeated. Activity calls are given as the source filed them. Unless noted, how the calls were made is not given here.

Legend:
[1] = resazurin metabolic signal in HepG2 cells – cell-based, resazurin fluorescence, 24 h, PK04 Diversity Set, profiling panel (AID 1172); details: HepG2 viability, higher = more signal
[2] = budding yeast growth changes without added modifier – OD600, strain BY4716, 24 h, basal condition, primary screen (AID 1173); details: S. cerevisiae BY4716 growth, OD600, 24 h; higher = more signal, called active from +8 up or from −8 down
[3] = viability profiling in MM1S myeloma cells – cell-based, resazurin fluorescence, basal, 24 h, PK04 Diversity Set, profiling panel (AID 1174); details: higher = more signal, called active from +8 up or from −8 down;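 further: MM1S multiple myeloma cell line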
[4] = target: Dihydroorotate dehydrogenase (quinone), mitochondrial (Plasmodium falciparum (isolate 3D7)) (UniProt Q08210); experiment: inhibition of P. falciparum DHODH – biochemical, C-terminal His tag, absorbance 600 nm, primary screen (AID 1175); details: PfDHODH enzyme, DCIP absorbance 600 nm; higher = more signal, called active from +8 up or from −8 down;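 further: recombinant parasite enzyme with a five histidine tag at its C terminus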
[5] = inhibition of PAO1 biofilm formation – strain PAO1, LB-PBS medium, absorbance 600 nm, primary screen (AID 1176); details: P. aeruginosa PAO1 growth/biofilm, A600, 12 h; higher = more signal
[6] = growth modulation of vineyard yeast isolate – strain RM11-1a, OD600, basal, 24 h, primary screen (AID 1177);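 further: cultures grown under basal conditions with no added stressor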; details: S. cerevisiae RM11-1a growth, OD600, 24 h; higher = more signal, called active from +8 up or from −8 down
[7] = growth of efflux-deficient E. coli DRC39 – strain DRC39, OD650, 24 h, E. coli filamentation inducers, primary screen (AID 1178);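 further: growth measured as culture turbidity by optical density at 650 nm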; details: E. coli DRC39 acrAB, higher = more signal, called active from +8 up or from −8 down
[8] = growth of efflux-deficient E. coli DRC39 – strain DRC39, OD650, 48 h, E. coli filamentation inducers, primary screen (AID 1179);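 further: screen aims at cell division blockers that make cells filament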; details: E. coli DRC39 delta-acrAB growth, higher = more signal, called active from +8 up or from −8 down
[9] = viability profiling in RPMI8226 myeloma cells – cell-based, resazurin fluorescence, basal, 24 h, PK04 Diversity Set, profiling panel (AID 1180); details: higher = more signal;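 further: RPMI8826 multiple myeloma cell line at 5000 cells per well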
[10] = target: E3 ubiquitin-protein ligase XIAP (Homo sapiens) (UniProt P98170); experiment: small molecules binding XIAP protein – biophysical, small-molecule microarray, fluorescence 635 nm, primary screen (AID 1181); details: higher = more signal;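 further: score merges 667 nm emission and signal to noise over triplicate slides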
[11] = system: XIP peptide (Xip251-270) binding; experiment: XIP fragment 251-270 binding compounds – biochemical, small-molecule microarray, fluorescence 635/667 nm, 0.1 µg/mL protein, primary screen (AID 1182); details: fluorescent protein binding, 635 nm, higher = more signal, called active from +8 up or from −8 down
XIP peptide (Xip251-270) = experiment: compounds binding XIP fragment 251-270 – biochemical, small-molecule microarray, fluorescence 635/667 nm, 0.5 µg/mL protein, primary screen (AID 1183); details: fluorescence 635 nm, higher = more signal
[12] = blood-stage malaria parasite viability loss – strain 3D7, DAPI fluorescence, 100 nL, primary screen (AID 1184);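 further: parasites grown inside human red blood cells in medium with human serum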; details: P. falciparum 3D7 growth, 3 d, higher = more signal
[13] = target: Homeobox protein Hox-A13 (Mus musculus) (UniProt Q62424); experiment: disruptors of Hoxa13 oligonucleotide interaction – biochemical, fluorescence polarization, labeled oligonucleotide, primary screen (AID 1185); details: Hoxa13:DNA binding, 15 min, higher = more signal, called active from +8 up or from −8 down
[14] = blockers of DNA damage checkpoint Chk1 activation – imaging, HeLa, hydroxyurea, phospho-Chk1 antibody, percent positive cells, primary screen (AID 1186); details: hydroxyurea-induced phospho-Chk1 immunofluorescence imaging, higher = more signal
[15] = blockers of DNA damage checkpoint Chk1 activation – imaging, HeLa, hydroxyurea, phospho-Chk1 nuclear intensity, primary screen (AID 1187); details: hydroxyurea-induced phospho-Chk1 immunofluorescence imaging, higher = more signal

Dihydroorotate dehydrogenase (quinone), mitochondrial (Plasmodium falciparum (isolate 3D7)), sequence (Q08210 whole entry, looked up): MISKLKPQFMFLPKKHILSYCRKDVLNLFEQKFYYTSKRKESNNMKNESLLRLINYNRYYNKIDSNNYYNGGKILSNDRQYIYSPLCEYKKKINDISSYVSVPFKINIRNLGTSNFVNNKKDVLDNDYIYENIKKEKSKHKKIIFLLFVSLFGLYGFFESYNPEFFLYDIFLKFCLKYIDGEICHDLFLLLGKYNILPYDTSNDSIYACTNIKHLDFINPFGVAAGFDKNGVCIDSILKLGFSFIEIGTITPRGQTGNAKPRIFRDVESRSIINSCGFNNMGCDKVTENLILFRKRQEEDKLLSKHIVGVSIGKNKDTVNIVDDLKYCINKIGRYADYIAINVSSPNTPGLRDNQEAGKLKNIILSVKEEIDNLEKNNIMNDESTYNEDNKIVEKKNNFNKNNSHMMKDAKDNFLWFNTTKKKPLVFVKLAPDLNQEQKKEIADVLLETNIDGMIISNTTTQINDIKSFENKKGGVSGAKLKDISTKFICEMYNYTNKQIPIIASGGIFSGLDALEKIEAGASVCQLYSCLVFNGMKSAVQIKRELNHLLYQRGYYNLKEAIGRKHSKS
Homeobox protein Hox-A13 (Mus musculus), sequence (Q62424 whole entry, looked up): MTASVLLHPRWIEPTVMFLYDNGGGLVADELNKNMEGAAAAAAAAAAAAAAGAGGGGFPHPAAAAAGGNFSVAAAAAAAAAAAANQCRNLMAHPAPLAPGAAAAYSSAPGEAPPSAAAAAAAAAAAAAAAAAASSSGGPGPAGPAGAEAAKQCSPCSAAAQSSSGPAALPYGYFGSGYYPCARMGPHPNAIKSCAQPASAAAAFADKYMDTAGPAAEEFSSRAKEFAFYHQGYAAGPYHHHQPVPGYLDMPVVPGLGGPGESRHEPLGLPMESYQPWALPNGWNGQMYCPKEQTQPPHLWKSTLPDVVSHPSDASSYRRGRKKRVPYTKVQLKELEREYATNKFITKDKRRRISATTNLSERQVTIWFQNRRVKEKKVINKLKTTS
E3 ubiquitin-protein ligase XIAP (Homo sapiens), sequence (P98170 whole entry, looked up, the tested form may be a part): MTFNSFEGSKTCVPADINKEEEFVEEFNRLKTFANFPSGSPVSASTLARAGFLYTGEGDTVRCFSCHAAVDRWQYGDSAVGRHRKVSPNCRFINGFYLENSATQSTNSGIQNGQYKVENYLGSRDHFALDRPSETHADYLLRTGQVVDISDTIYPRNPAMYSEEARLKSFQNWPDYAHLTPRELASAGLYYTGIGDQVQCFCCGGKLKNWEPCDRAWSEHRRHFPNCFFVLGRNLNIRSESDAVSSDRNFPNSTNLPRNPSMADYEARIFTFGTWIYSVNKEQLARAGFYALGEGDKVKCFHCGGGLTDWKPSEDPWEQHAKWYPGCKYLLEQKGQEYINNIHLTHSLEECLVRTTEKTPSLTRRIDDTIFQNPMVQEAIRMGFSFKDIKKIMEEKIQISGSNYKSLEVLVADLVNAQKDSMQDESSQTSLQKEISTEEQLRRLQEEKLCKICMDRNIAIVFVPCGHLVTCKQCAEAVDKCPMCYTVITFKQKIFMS

| SMILES | z-score [1] | z-score [2] | z-score [3] | composite z-score [4] | z-score [5] | z-score [6] | z-score [7] | z-score [8] | z-score [9] | composite z-score [10] | composite z-score [11] | composite z-score (XIP peptide (Xip251-270)) | z-score [12] | z-score [13] | z-score [14] | z-score [15] |
| --- | --- | --- | --- | --- | --- | --- | --- | --- | --- | --- | --- | --- | --- | --- | --- | --- |
| C=CCN(C(=O)C(c1cccs1)N(C(=O)/C=C\C(=O)O)c1ccc(CCO)cc1)c1ccc(OC)cc1 (stereo unspecified) | 0.495 and -0.158 | -1.66 (inactive) and -1.5 (inactive) | 0.777 (inactive) and 0.249 (inactive) | -1.09 (inactive) and -4.45 (inactive) | 0.413 (inactive) and -0.497 (inactive) | -0.405 (inactive) and 0.127 (inactive) | 1 (inactive) and 0.244 (inactive) | 0.78 (inactive) and 0.864 (inactive) | 0.32 and 0.335 | 0.184 and 0.284 | -0.104 (inactive) and -0.169 (inactive) | -0.0376 and -1.95 | -0.142 and -0.395 | -0.698 (inactive) and -0.535 (inactive) | -0.157 (inactive) and 0.581 (inactive) | 0.686 (inactive) and 0.548 (inactive) |
| COC(=O)[C@@]1(Cc2ccccc2)[C@H]2c3cc(C(=O)N(C)C)n(C[C@H](O)CO)c3C[C@H]2CN1C(=O)c1ccccc1 | -0.777 and -0.734 | 0.168 (inactive) and 1.78 (inactive) | -0.939 (inactive) and -0.957 (inactive) | -0.402 (inactive) and 0.547 (inactive) | 1.32 (inactive) and 0.15 (inactive) | 1.03 (inactive) and -0.204 (inactive) | 0.146 (inactive) and -0.785 (inactive) | -0.121 (inactive) and -0.352 (inactive) | -0.205 and -0.62 | 0.333 and 0.107 | 0.386 (inactive) and -0.28 (inactive) | -0.0997 and 0.84 | -0.894 and -0.297 | -2.22 (inactive) and -4.41 (inactive) | -0.601 (inactive) and 1.42 (inactive) | -0.292 (inactive) and 1.06 (inactive) |
| C=CCN(CCCCC)C(=O)C1N(c2ccc(CCO)cc2)C(=O)C2C(C(=O)O)C3C=CC21O3 (stereo unspecified) | -0.572 and -0.506 | -0.058 (inactive) and 0.644 (inactive) | -0.933 (inactive) and -1.12 (inactive) | -0.0016 (inactive) and 0.598 (inactive) | 0.317 (inactive) and 0.606 (inactive) | -0.611 (inactive) and -0.297 (inactive) | -0.623 (inactive) and -0.0654 (inactive) | -0.689 (inactive) and -0.552 (inactive) | -0.871 and -1.15 | -0.193 and -0.0559 | -0.53 (inactive) and -0.482 (inactive) | 0.668 and 0.706 | 0.062 and -0.336 | -2.29 (inactive) and -2.06 (inactive) | -0.0956 (inactive) and 0.477 (inactive) | 0.0364 (inactive) and 0.181 (inactive) |
| C=CCN(CCCCC)C(=O)C1N(c2c(Cl)cccc2CO)C(=O)C2C(C(=O)O)C3C=CC21O3 (stereo unspecified) | -1.63 and -0.873 | 0.0191 (inactive) and -0.402 (inactive) | -1.48 (inactive) and -0.932 (inactive) | 0.564 (inactive) and -1.24 (inactive) | -0.441 (inactive) and -0.578 (inactive) | 0.501 (inactive) and 0.477 (inactive) | -0.957 (inactive) and -1.11 (inactive) | -0.992 (inactive) and -1.16 (inactive) | -1.52 and -1.3 | -0.237 and -0.0414 | -0.421 (inactive) and -0.228 (inactive) | -0.416 and -1.42 | -1.2 and -1.04 | -2.42 (inactive) and -0.615 (inactive) | -0.672 (inactive) and 0.433 (inactive) | -0.669 (inactive) and 0.367 (inactive) |
| C=CCN1C(=O)[C@]2(O[C@H](CCn3cc(CCO)nn3)[C@@H]([Si](C)(C)c3ccc(OC)cc3)[C@@H]2C)c2cc(N3C(=O)c4cccc5cccc3c45)ccc21 | -6.38 and -6.41 | 1.99 (inactive) and 1.56 (inactive) | -9.01 (active) and -9.12 (active) | 1.19 (inactive) and 1.35 (inactive) | 0.355 (inactive) and 1.15 (inactive) | 4.03 (inactive) and 3.23 (inactive) | 1.91 (inactive) and 1.72 (inactive) | 0.906 (inactive) and 0.389 (inactive) | -6.26 and -6.25 | -0.178 and 0.0256 | 0.0184 (inactive) and 0.416 (inactive) | 0.577 and 0.719 | -2.67 and -2.76 | -5.18 (inactive) and -5.57 (inactive) | -1.98 (inactive) and -1.13 (inactive) | -1.8 (inactive) and -1.3 (inactive) |
| CC(C)OC(=O)C=C1C[C@@H](c2cccc(C(F)(F)F)c2)O[C@@H](c2cccc(C(F)(F)F)c2)O1 | -0.115 and 0.0158 | 0.308 (inactive) and 0.626 (inactive) | -1.7 (inactive) and 0.108 (inactive) | -2.02 (inactive) and -2.59 (inactive) | 0.834 (inactive) and 0.269 (inactive) | 0.69 (inactive) and -0.0601 (inactive) | -0.169 (inactive) and -0.948 (inactive) | 1.04 (inactive) and 0.509 (inactive) | -0.899 and 0.393 | -0.195 and 0.163 | 0.081 (inactive) and 0.769 (inactive) | 0.78 and 0.781 | 0.15 and -0.473 | -2.72 (inactive) and -1.27 (inactive) | -0.394 (inactive) and -0.391 (inactive) | -0.854 (inactive) and -0.46 (inactive) |
